Screening data deposited in PubChem BioAssay by several laboratories.
Rows were chosen to be rich in hits. Some 2.2% of all compounds tested hit in one or more screens of this group.
ANO1 activ – mouse TMEM16A channel activation, primary screen. Q8BHY3. HEK293 TMEM16A/YFP-H148Q/I152L, iodide quench fluorescence; stronger effect = lower value. B-score at 10 µM. hit rate 0.3% among 340,000;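 active means fluorescence-ratio B-score plate-corrected deviation score at least 3 library SD below zero, with starting fluorescence score within 5 deviations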;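 further: channel opened by trigger with iodide after compound preincubation; score built on the fluorescence ratio of max minus min over baseline; more negative score means more quench and so TMEM16A activation or potentiation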
M1 PAM parental – M1 PAM counterscreen hit in parental CHO-K1 cells. ATP EC20, Fluo-8 calcium fluorescence; 0% at ATP EC20, 100% at ATP max. activation, % at 3 µM. hit rate 0.02% among 360,000. AID 602247;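 active means activation above the run cutoff, the mean activation of all test compounds plus 3 SD, cut at about 40% in these data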;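 further: peak over basal fluorescence ratio in a 140 s read after ATP addition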
NTR1 agonist – NTR1 (human) agonism; activation, % at 20 µM; NTR1-U2OS beta-arrestin-GFP spot imaging, agonist mode; P30989; hit rate 0.17% among 330,000; AID 493036;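 active means activation at or above 40% of the spot to cytoplasm intensity ratio, with at least 20 cells analyzed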;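 further: 0% = DMSO without peptide and 100% = 100 nM NTR1 peptide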
CHO-K1 Ca ag – counter-screen for M1 agonists: effect in parental CHO-K1 cells. Fluo-8 calcium fluorescence; scaled to maximal ATP response, vehicle zero. activation, % at 3 µM. hit rate 0.48% among 360,000. AID 602248; in the data active means activation above about 15%;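 further: untransfected CHO-K1 host cells lacking M1 receptor as counterscreen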
ANO1 block – blocks the mouse calcium-activated chloride channel TMEM16A | normalized B-score (activity score, 25-100; higher = stronger inhibition) at 10 µM | Q8BHY3 | AID 588511 | hit rate 1.2% among 310,000 | HEK293 TMEM16A/YFP iodide influx fluorescence, ionomycin;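 active means ratio plate-corrected score three or more library SD toward inhibition, starting fluorescence score within five deviations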;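 further: score derived from kinetic fluorescence span divided by baseline fluorescence per well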
CHO-K1 Ca antag – counter-screen for M1 antagonists: effect in parental CHO-K1 cells; AID 602250; inhibition, % at 3 µM; ATP-induced calcium, Fluo-8 fluorescence; hit rate 0.6% among 360,000;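 active means inhibition above a per-plate cutoff, the plate's mean sample inhibition plus 3 SD, cut at about 24% in these data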;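 further: 0% = DMSO plus EC80 ATP and 100% = DMSO alone without ATP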
* marks the source's active call; other numbers are inactive results; i = inactive; . = no result given.

SMILES	ANO1 activ	M1 PAM parental	NTR1 agonist	CHO-K1 Ca ag	ANO1 block	CHO-K1 Ca antag
COCOc1ccc(/C=C/C(=O)c2c(O)cc(OCOC)cc2OCOC)cc1	.	19	3	1	i	-8
COc1ccc(N2CCCn3c2nc2c3c(=O)n(CCc3ccccc3)c(=O)n2C)cc1	-5*	4	4	1	i	-5
Cc1cc(C2CC(=O)Nc3ccccc3S2)c(C)s1 (stereo unspecified)	i	-8	2	0	i	-2
Cc1cc(Nc2ccc(Br)cc2F)n2nc(C)nc2n1	i	41*	0	0	i	1
CC(C)(C)c1ccc(-n2ncc3c2CCCC3NC(=O)c2ccco2)cc1 (stereo unspecified)	.	9	.	4	.	-17
CN(C)CCNc1nc(-c2ccccc2)nnc1C(F)(F)F	i	2	0	6	i	46*
Nc1ccccc1CCc1ccccc1N	.	-13	.	0	.	23
Cn1c(N)c(C(=O)COc2ccc(C#N)cc2)c(=O)n(C)c1=O	-9.1*	16	0	2	i	-14
O=C1NC[C@@H](CCCCN2C[C@H](Cc3ccc(O)cc3)N(CCC3CCCCC3)C(=O)C2=O)N(Cc2ccccc2)C1=O	.	-1	.	2	.	3
Cc1ccc(NS(=O)(=O)c2ccc(C(=O)N3CCN(c4ncccn4)CC3)cc2)cc1	i	13	1	9	25*	10
O=C1/C(=C\c2c(NCCOCCO)nc3ccccn3c2=O)SC(=S)N1Cc1ccco1	i	0	1	20*	i	11
CC(C)OC(=O)CSc1nnc(-c2cnccn2)n1C	-5.8*	13	-1	0	i	-2
CC12CCC(C(NC(=S)NN)C1=O)C2(C)C (stereo unspecified)	i	20	.	0	.	-10
O=C(COC(=O)c1ccc(O)cc1O)Nc1ccc2ccccc2c1	i	-17	14	1	.	9
O=C(Nc1ccc(OC(F)F)c(Cl)c1)Nc1ccc2c(c1)OCO2	i	4	2	8	i	27*
O=C(Nc1ccc(Cc2ccncc2)cc1)c1cccc([N+](=O)[O-])c1	i	15	3	9	i	-5
COc1cc(/C=C(\C#N)c2nc3ccccc3s2)cc([N+](=O)[O-])c1O	-16*	7	4	1	.	14
Cc1cc(C)c2c(CN3CCCC3)cc(=O)oc2c1	.	-8	.	-1	.	30*
CC(=O)N(C)C[C@H]1Oc2ncc(Br)cc2C(=O)N([C@H](C)CO)C[C@@H]1C	.	4	.	0	.	-5
CCN1C/C(=C/c2ccc(N3CCOCC3)cc2)C(=O)/C(=C/c2ccc(N3CCOCC3)cc2)C1	i	6	.	34*	i	27*
CC(C)(C)n1nnnc1C(c1ccc(F)cc1)N(Cc1ccc(F)cc1)Cc1ccco1 (stereo unspecified)	-5.1*	12	2	1	i	-20
NC(=O)C(NN=C(c1ccccc1)c1ccccc1)c1ccccc1 (stereo unspecified)	.	19	.	1	.	-9
CCCCn1c(N)c(N(CC)C(=O)COc2ccc(C#N)cc2)c(=O)[nH]c1=O	i	18	-1	1	.	-15
CCN1C(=O)[C@H]2[C@@H](c3ccc(C(F)(F)F)cc3)N[C@]3(CCCN(CC4CCCCC4)C3=O)[C@H]2C1=O	.	5	.	0	.	0
Cc1noc(C)c1CSCC(=O)N1CCN(c2ccc([N+](=O)[O-])cc2)CC1	i	-6	0	8	25*	11
SMILES	ANO1 activ	M1 PAM parental	NTR1 agonist	CHO-K1 Ca ag	ANO1 block	CHO-K1 Ca antag
O=S(=O)(c1ccc(NC(=S)N2CCCCC2CO)cc1)N1CCOCC1 (stereo unspecified)	.	9	.	1	.	-2
COc1ccc(C(=O)NCC(c2ccco2)N2CCOCC2)cc1 (stereo unspecified)	.	4	.	0	.	1
CC1CCN(CCOCCSc2ccc(Cl)cc2)CC1	i	-8	-1	0	i	27*
CC(=O)OC[C@]12CC[C@H]3[C@@](C)(CC[C@H]4C(C)(C)CCC[C@]34C)[C@@H]1C[C@H](C1=CC(=O)O[C@@H]1OC(C)=O)O2	.	.	8	.	.	.
COc1ccccc1N1CCN(C(=O)c2onc(C)c2Cl)CC1	-7.7*	12	-2	1	i	0
CC(C)C[C@H]1CN=C(Nc2ccccc2)N1CCc1ccc(F)cc1	i	-17	1	64*	i	23
O=C(Nc1ccccc1)Nc1ccc(Br)c(Cl)c1	i	3	18	13	i	27*
CC(C)(C)NS(=O)(=O)c1ccc2nc(NC(=O)c3ccc(N4C(=O)CCC4=O)cc3)sc2c1	i	7	2	15*	i	3
Cc1ccc(NC(Cc2cc(C)no2)c2ccccc2)cc1 (stereo unspecified)	i	46*	8	14	i	-17
Cc1cccc(Nc2nc(N)nc(CCl)n2)c1	i	-3	-1	20*	i	4
C=C1CCCC2OC(CC3=CC4/C(C)=C/CC(C)CC(/C=C(\C)C(O)C5CC(O)C(O)C(CCC(O)/C=C/C(C)=C/CCC6=NCCC(C3)C64C)O5)OC(=O)CC3OC(C(O)C1)C(O)C3O)CC(O)C2O (stereo unspecified)	.	2	.	4	.	9
COc1ccc([C@@H]2C[C@H]3[C@@H](CN2S(=O)(=O)c2ccccc2)C(=O)C[C@@H](c2cccc(Cl)c2)N3S(=O)(=O)c2ccc(C)cc2)cc1	.	9	.	2	.	24*
C=C(C)C(=O)OCC(O)COc1ccc(C(C)(C)c2ccc(OCC(O)COC(=O)C(=C)C)cc2)cc1 (stereo unspecified)	i	-3	16	8	100*	19
COc1ccc(N2CCN(C(=O)c3ccc(Cl)c(S(=O)(=O)N4CCCC4)c3)CC2)cc1	i	17	0	5	i	-18
O=c1c2cc(F)ccc2sn1-c1ccccc1	i	10	-1	19*	.	-9
CCCNC(=O)c1cc(S(=O)(=O)N2CCC3(CC2)OCCO3)ccc1F	.	3	.	0	.	-6
CCOC(=O)[C@]12CCCC=C1N(Cc1ccc(Cl)cc1Cl)C(=O)[C@H](CC(=O)NCCC(C)C)C2	.	17	.	1	.	-19
O=C(OCCO)c1c(C2=CCCCC2)oc2c1C(OCCO)CCC2 (stereo unspecified)	.	-1	.	0	.	-15
Nc1nc(CSCc2ccccc2)nc(N2CCOCC2)n1	-15*	0	-1	0	i	10
COc1ccc(OC)c(Nc2nc3ccc(C)cc3n3cnnc23)c1	i	-5	22	0	i	-12
CC(C)(C)c1ccc(CC(=O)N2CCC2(C)C(=O)NS(=O)(=O)c2ccc(F)cc2F)cc1 (stereo unspecified)	.	4	.	1	.	2
CC1(C)CC[C@]2(C(=O)O[C@@H]3OC(CO)[C@@H](O)[C@H](O)[C@H]3O)CC[C@]3(C)C(=CCC4[C@@]5(C)CC[C@H](O[C@@H]6OC(C(=O)O)[C@@H](O)[C@H](O)[C@H]6O)C(C)(C)C5CC[C@]43C)[C@@H]2C1 (stereo partly specified)	-8.8*	18	1	1	.	-7
C/C(N)=C(/C#N)C(=O)COC(=O)Cc1coc2ccc3ccccc3c12	i	2	7	19*	i	3
Cc1ccc(NC(=O)C2CCN(S(=O)(=O)c3ccc(N4CCCC4=O)cc3)CC2)cc1Cl	i	-10	0	16*	i	32*
